Screens as filed in PubChem BioAssay.
Pf apPOL inh: Pf-apPOL DNA polymerase inhibition | AID 1794808 | Recombinant Pf-apPOL, molecular beacon fluorescence, 1.5 h | actives 0.25% (n = 210,000) | inhibition, % at 10 µM
mHTT-CaM PPI inh: disrupts binding of mutant huntingtin to calmodulin. P42858. AlphaScreen His-mHTT/GST-CaM binding, luminescence. inhibition, % at 15 µM. actives 3.6% (n = 190,000). AID 1671202
Large screens that a line does not name were inactive. Shown are actives, neighbours in structure and some others; about 3.6% of the full set was active somewhere. Rule as the data show it: active = inhibition above about 50%; inactive = the rest.

O=C(CSc1nc2ccccc2[nH]1)Nc1cc(C(F)(F)F)ccc1Cl	mHTT-CaM PPI inh 50.0
FC(F)(F)c1cccc(CN2CC(c3nc(Cc4ccccc4)no3)C2)c1	mHTT-CaM PPI inh 61.5
CN(C)c1cccc(C(=O)N2CCC(CCOCc3cccc(F)c3)CC2)c1	none
O=C(/C=C/c1ccc2c(c1)OCO2)Nc1c2c(nn1-c1ccc(Cl)cc1)CSC2	none
O=[N+]([O-])c1cc([N+](=O)[O-])c2cccnc2c1Nc1ccc(N2CCOCC2)cc1	mHTT-CaM PPI inh 56
Brc1csc(CN2CCc3nc(Nc4ccccc4)ncc3C2)c1	none
CCOC(=O)c1oc2ccccc2c1NC(=O)c1ccc(S(=O)(=O)N(C)C2CC2)cc1	none
COc1cc(C2CC(=O)C3=C(C2)Nc2ccccc2NC3c2ccc(O)cc2)cc(OC)c1OC (stereo not drawn)	none
COc1ccc(-c2cn3ccn(-c4ccc(F)cc4)c(=O)c3n2)cc1	none
Cc1cc2c(N3CCC(C(=O)Nc4ccc(F)c(F)c4)CC3)nccc2s1	none
OC[C@@H]1[C@@H](c2ccc(F)cc2)C(c2cccc(Cl)c2)=NN1c1ccccc1	mHTT-CaM PPI inh 72
O=C(Nc1ccc(Cl)cc1)Nc1nnc(-c2cccc([N+](=O)[O-])c2)s1	none
CCCC12CN3CC(C)(CN(C1)C3c1ccc(O)cc1)C2=O (stereo not drawn)	none
Cc1ccnc(Nc2nc(-c3sc(N)nc3C)cs2)c1	mHTT-CaM PPI inh 66
Cc1cccc(S(=O)(=O)N2CC3CN(C(=O)c4cccc(F)c4)CC(C2)O3)c1	none
COc1ccc(NCC(=O)N2c3ccccc3Sc3ccccc32)cc1	mHTT-CaM PPI inh 60
Cc1ccc(S(=O)(=O)N=C2C=CC(=O)c3ccccc32)c(C)c1	mHTT-CaM PPI inh 86.0
O=C(CN1C(=O)C(c2ccc(F)cc2)=NC12CCCCC2)Nc1ccc(F)c(Cl)c1	mHTT-CaM PPI inh 95
O=C1NC(=O)/C(=C/c2ccc(Cl)c([N+](=O)[O-])c2)S1	none
O=[N+]([O-])c1cc(Br)cc(C=Nc2ccc(-c3nc4ncccc4o3)cc2)c1O	none
O=C(CC1(O)C(=O)N(Cc2ccc(Cl)cc2)c2ccccc21)c1ccc([N+](=O)[O-])cc1 (stereo not drawn)	mHTT-CaM PPI inh 86
C=CS(=O)(=O)N(Cc1ccccc1)[C@H](CO)CC(C)C	none
CCCN1CC=C2C(C#N)=C(N)C(C#N)(C#N)C(c3ccc(-c4ccccc4)cc3)C2C1 (stereo not drawn)	mHTT-CaM PPI inh 63
NC(=O)c1cc(Br)cc2c3c([nH]c12)CCCC3	mHTT-CaM PPI inh 62
CNCc1nc2sc(C(C)C)cc2c(=O)[nH]1	none
Cc1ccc(Cl)cc1N1CCC(C(=O)N2CCN(Cc3ccccc3)CC2)C1=O (stereo not drawn)	none
Cc1cccc(C2NC(=O)c3c(sc(C)c3C)N2)c1O (stereo not drawn)	none
Cc1ccc(S(=O)(=O)NC(=NC(C)C)c2ccc(F)cc2)cc1	none
CCC(C)NC(=O)c1ccc(OC)cc1 (stereo not drawn)	none
C=CCn1c(=N)n(CC(O)c2ccc(Br)cc2)c2ccccc21 (stereo not drawn)	none
Cc1nc2c(SCC(=O)Nc3ccc4c(c3)OCO4)nnc(-c3ccccc3)c2s1	none
O=C(O)c1cc(N2C(=O)C3C4c5ccccc5C(c5ccccc54)C3C2=O)ccc1Cl (stereo not drawn)	none
Cc1cc(OCC(O)CNC(C)c2ccccc2)ccc1Cl (stereo not drawn)	mHTT-CaM PPI inh 100.0
CCN(CCCNC(=O)c1c(C)cc(=O)oc1C)c1cccc(C)c1	mHTT-CaM PPI inh 64
Cc1ccc(NC(=O)N2CC3CCCN3c3ccccc32)cc1Cl (stereo not drawn)	mHTT-CaM PPI inh 89
O=C(Cn1ccc2c(=O)[nH]ccc21)Nc1ccc(Cl)cc1	none
Cc1ccccc1COc1cccn2c(=O)c(-c3cc(C)n(C)n3)c(C)nc12	none
COc1ccc(CNC(=O)c2ccc([N+](=O)[O-])o2)cc1	none
CCN1CCN(C(=O)C2CC(=O)N(c3cccc(C)c3)C2)CC1 (stereo not drawn)	none
COc1ccc(CNc2cccc(F)c2)cc1Br	none
O=[N+]([O-])c1ccc(Cc2ccncc2)cc1	none
Cc1nc2ccccc2c(=O)n1Cc1cccnc1	none
CCCn1c(NC(=O)c2ccco2)nc2ccccc21	none
Cc1ccc(C(=O)N(C)C2CCCCC2)c(C2CCN(C(=O)C3CC3)CC2)n1	none
COc1ccc(Cl)cc1S(=O)(=O)N1CCC(c2cc3n(n2)CCCNC3=O)CC1	none
O=C(NCCOc1ccc2nnc(-c3ccc(F)cc3)n2n1)c1cc(-c2ccco2)[nH]n1	Pf apPOL inh 64
COc1ccc(S(=O)(=O)N2CCCC2C(=O)O)cc1OC (stereo not drawn)	none
CSc1ccc(Cl)c(C(=O)Nc2c(C)n(C)n(-c3ccccc3)c2=O)c1	Pf apPOL inh 62.8
O=C(c1cc(-c2ccc(F)cc2)n[nH]1)N1CCN(c2ccc(-c3ccccn3)nn2)CC1	mHTT-CaM PPI inh 100
COc1cc(CNc2ccc(F)c(Cl)c2)cc([N+](=O)[O-])c1O	none
O=C(NCCCc1ccccc1)c1ccc(I)cc1	none
COc1cc(C2Nc3ccccc3-c3nnc(SC)nc3O2)cc(OC)c1O (stereo not drawn)	none
Cn1ccc2c(-c3cncc4ccccc34)cc3c(c21)C1CCC3C1 (stereo not drawn)	mHTT-CaM PPI inh 100
O=C(Nc1c[nH]c2ccccc12)N1CCN(c2cccc(C(F)(F)F)c2)CC1	mHTT-CaM PPI inh 59
Cc1nc(CC(=O)NC2CCc3[nH]c4ccc(Cl)cc4c3C2)c(C)s1 (stereo not drawn)	mHTT-CaM PPI inh 99.3
C=CCOc1ccccc1/C=c1\sc2nc(-c3ccc(OCC)cc3)nn2c1=O	none
COc1cc(C(=O)Nc2ccc(-n3nncc3-c3ccccc3)cc2)cc(OC)c1OC	none
Cc1cccc(-n2ccnc2SCC(=O)Nc2ccc(Cl)c(Cl)c2)c1C	mHTT-CaM PPI inh 95
COc1ccc(CNC(=O)CN(C)S(=O)(=O)c2ccc3[nH]c4c(c3c2)CCCC4)cc1	none
COc1ccc([N+](=O)[O-])cc1/C=C1\Sc2ccccc2C1=O	none
Cc1ccc(NC(=O)C2CCC(N3C(=O)c4ccccc4C3=O)CC2)cc1Cl (stereo not drawn)	none
Cc1ccc(NC(=O)C2C(C=C(Cl)Cl)C2(C)C)cc1C (stereo not drawn)	none
CC(C)CC(C(O)=C(C#N)c1nc2ccccc2[nH]1)N1C(=O)c2ccccc2C1=O (stereo not drawn)	mHTT-CaM PPI inh 92.4
COc1ccc(-c2nc3cccnc3n2C2CCN(C(=O)c3ccco3)C2)cc1 (stereo not drawn)	none
O=C(c1cccnc1)N1CCC(COc2ccccc2C(=O)N2CCCC2)CC1	none
CC1(C)CCN2CCC(C)(C)c3c(O)ccc1c32	mHTT-CaM PPI inh 71
c1ccc(Nc2nc(-c3ccc4c(c3)OCO4)cs2)nc1	none
COc1ccc(CCNC(=O)NCC(C)(O)C2CC2)cc1 (stereo not drawn)	none
CCOC(=O)c1ccc(NC(=O)N2CCC3(CC2)Nc2cc(F)ccc2-n2cccc23)cc1	mHTT-CaM PPI inh 56
